Rows were chosen to be rich in hits. Some 18% of all compounds tested hit in one or more screens of this group.
TGFb inhibitor = TGF-b pathway inhibition; HepG2 CAGA-GFP TGF-b/SMAD3 reporter, GFP fluorescence, 18 h; TGF-beta stimulated, 500 pg/mL final; Potency, µM (highest dose often 46.1 µM), for the others: at the top dose activity, negative = inhibition, most hits filed as inhibitors; 410,000 compounds, 1.2% hits; AID 588855; note: potency is the fitted concentration of half-maximal effect; % is set by controls: 0 for no effect and ±100 for the full control effect; nearly all actives have a fitted effect of over 65% in size
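Smad-responsive CAGA-GFP expression was quantified in HEPG2 cells exposed to compounds and 500 pg/mL final TGF-beta for 18 h at 37 degrees C; unstimulated wells defined full inhibition.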
HepG2 viability = HepG2 cytotoxicity, counter-screen for TGF-b inhibitors. HepG2 CAGA-GFP viability, ATP luminescence, 18 h. Potency, µM (highest dose often 46.1 µM), for the others: at the highest dose activity change, negative = cytotoxicity, hits mostly cytotoxic. 410,000 compounds, 0.76% hits; note: potency is the fitted concentration of half-maximal effect
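CellTiter-Glo luminescence gave cytotoxicity after 18 hours at 37 degrees C. The cells were HepG2 CAGA-GFP in 1% FBS DMEM, stimulated with 500 pg/mL TGF-beta after compound addition. %Activity was normalised to no-cell wells (complete cell-killing) and DMSO (no toxicity), and curves were fitted and classified.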
TDP1 block = inhibitors of human tyrosyl-DNA phosphodiesterase TDP1; Q9NUW8; Potency, µM (doses to about 130 µM), for inactives: top-dose activity change, negative = inhibition, hits mostly inhibitors; 350,000 compounds, 0.28% hits; recombinant TDP1, AlphaScreen DNA substrate cleavage; AID 485290; note: potency is the fitted concentration of half-maximal effect; % is set by controls: 0 for no effect and ±100 for the full control effect; nearly all actives have a fitted effect of over 40% in size
Target sequence (Q9NUW8 whole entry, looked up): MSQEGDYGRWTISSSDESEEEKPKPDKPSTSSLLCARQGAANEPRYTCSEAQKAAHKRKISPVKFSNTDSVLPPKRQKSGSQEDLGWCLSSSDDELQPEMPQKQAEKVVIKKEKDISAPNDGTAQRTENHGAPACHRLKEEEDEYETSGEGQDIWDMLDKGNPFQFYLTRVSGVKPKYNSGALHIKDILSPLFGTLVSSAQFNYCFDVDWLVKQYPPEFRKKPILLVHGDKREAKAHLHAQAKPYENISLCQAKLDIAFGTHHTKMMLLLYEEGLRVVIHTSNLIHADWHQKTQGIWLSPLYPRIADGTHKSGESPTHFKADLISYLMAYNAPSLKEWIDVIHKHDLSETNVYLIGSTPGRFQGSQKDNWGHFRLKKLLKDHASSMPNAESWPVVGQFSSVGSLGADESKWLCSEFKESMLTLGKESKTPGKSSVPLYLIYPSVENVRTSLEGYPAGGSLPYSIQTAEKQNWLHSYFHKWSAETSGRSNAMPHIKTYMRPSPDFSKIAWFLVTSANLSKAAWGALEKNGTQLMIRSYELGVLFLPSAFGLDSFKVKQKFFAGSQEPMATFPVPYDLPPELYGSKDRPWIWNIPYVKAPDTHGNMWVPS
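Steps: enzyme plus compound, 15 min RT; add biotin/phosphotyrosine-FITC oligonucleotide (15 nM final), react 5 min; add donor/acceptor beads (10 ug/ml final), 10 min; read AlphaScreen. Tdp1 at 1 nM final.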
TDP1 cell CPT = DT40-hTDP1 cell growth loss with CPT; chicken DT40 Tdp1-/-;hTDP1 cells + 20 nM CPT, ATP luminescence, 48 h; Potency, µM (titrated, usually from 46.2 µM), for inactives: at the highest dose activity change, negative = growth inhibition, most hits filed as inhibitors; 420,000 compounds, 12% hits; note: potency is the fitted concentration of half-maximal effect; % is set by controls: 0 for no effect and ±100 for the full control effect; nearly all actives have a fitted effect of over 55% in size
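Chicken DT40 Tdp1-/- cells complemented with human TDP1, 400 cells/well, exposed to compounds plus 20 nM camptothecin for at least 48 h at 37 C; viability read as ATP content by CellTiter-Glo luminescence.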
IL1B secr inh = inflammasome signaling inhibition, IL-1 beta readout; activity change, % at 57.5 µM; 360,000 compounds, 4.7% hits; THP-1 LPS/ATP IL-1B secretion, AlphaLISA, 16 h; stronger effect = lower value; in the data active = activity change below about -50%; inconclusive = mostly about -30% to -49%; note: % is set by controls: 0 for no effect and ±100 for the full control effect
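Secreted IL-1B measured by AlphaLISA bead assay after 16 h compound exposure of THP-1 cells; compounds (final up to 57.5 uM) added 1 h before LPS (250 ng/mL) and ATP (1.25 mM) stimulation; lower signal means less secretion.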
DT40 TDP1 no CPT = qHTS for Inhibitors of human tyrosyl-DNA phosphodiesterase 1 (TDP1): qHTS in cells in absence of CPT | DT40 Tdp1-/- hTDP1 cells, no CPT, ATP luminescence, 48 h | Potency, µM (top dose mostly 46.2 µM), for the others: top-dose activity change, negative = growth inhibition, usual class: inhibitors | 420,000 compounds, 15% hits | AID 686978, 2013; note: potency is the fitted concentration of half-maximal effect; % is set by controls: 0 for no effect and ±100 for the full control effect; nearly all actives have a fitted effect of over 55% in size
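Cells were dispensed at 400 per well, compounds added by pin tool, plates incubated ≥48 hr at 37 °C, then CellTiter-Glo added for 30 min at room temperature before luminescence reading. Line: DT40 Tdp1-/- complemented with hTDP1; camptothecin omitted.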
* marks the source's active call; other numbers are inactive results; u = inconclusive; x = no result shown; [ ] = dose if it differs, or a comment. Unless noted, calls come from the whole dose curve; as a rule, active = well fitted curve in the direction sought with a large enough effect; inconclusive = small, poorly fitted or top-dose-only effect, or another doubt; inactive = no such curve, though single readings can be large; an effect the other way counts as inactive or inconclusive.

SMILES | TGFb inhibitor | HepG2 viability | TDP1 block | TDP1 cell CPT | IL1B secr inh | DT40 TDP1 no CPT
CC1CC(C)CN(C(=O)CN(C)S(=O)(=O)c2ccc3c(c2)c(=O)n(C)c(=O)n3C)C1 (centres undefined) | -2% | 0% | 2% | -4% | -13 | -21%
Cc1ccc(N(C(=O)c2snc(C(N)=O)c2N)C(C(=O)NC2CCCC2)c2ccco2)cc1 (centres undefined) | 13% | -12% | -1% | u | -7 | u
O=C(COC(=O)/C(=C/c1cccs1)c1cccs1)NC(c1ccccc1)c1ccccc1 | 13µM* | -31% | 3% | 16µM* | -15 | 16µM*
COc1cc(OC)c(C(=O)OCC(=O)Nc2c(C)n(C)n(-c3ccccc3)c2=O)cc1OC | 2% | 5% | 1% | -1% | -10 | 1%
CC(=O)Nc1ccc(Sc2ccc([N+](=O)[O-])o2)cc1 | u | 20µM* | x | 2.6µM* | -97* | 2.6µM*
Cc1ccc(C(=O)NNC(=S)NC(=O)c2ccco2)cc1 | -3% | -5% | 10% | 7.3µM* | 97 | 12µM*
Cc1cccc(/C=N/NC(=O)c2ccc(NC(=O)c3ccc(Cl)cc3)cc2)n1 | 13µM* | -69% | 7% | u | 48 | u
Cc1nsc2nc3c(F)c(F)c(F)c(F)c3cc12 | u | -26% | x | u | -97* | u
COC(=O)c1ccccc1NC(=O)c1ccc(-c2nc(COc3ccccc3)c(C)o2)cc1 | 13% | -10% | 3% | -2% | x | 1%
CCOC(=O)C1CCN(S(=O)(=O)c2c(C)[nH]c(C)c2C(=O)N2CCCCC2)CC1 | -2% | -5% | 1% | 4% | -17 | -5%
COc1ccc(N(CC(=O)Nc2ccccc2OC)S(=O)(=O)c2ccccc2)cc1Cl | -9% | 2% | x | 13µM* | -12 | u
Cc1cccc(CN(CC(=O)N/N=C/c2ccco2)S(=O)(=O)c2ccc(Cl)cc2)c1 | u | 1% | 0% | u | 0 | u
CCCOc1ccc(C(F)(F)F)cc1NC(=O)C1CC(=O)N(Cc2ccco2)C1 (centres undefined) | 4% | -11% | 3% | -23% | -3 | u
CCOC(=O)[C@]12CCC=C1N(Cc1ccco1)C(=O)[C@H](CC(=O)NCCc1ccccc1OC)C2 | x | x | x | u | -8 | u
CCOC(=O)C(Oc1ccc2c(-c3ccc(OC)cc3)cc(=O)oc2c1C)c1ccccc1 (centres undefined) | u | -12% | 0% | 16µM* | 8 | u
Cn1c(=O)n(C)c2cc(N3CCCCC3)c(NC(=O)c3ccccc3)cc21 | 10% | 12% | 0% | 29µM* | 32 | u
CN(c1ccc(C(=O)N2CCCCCC2)cc1)S(=O)(=O)c1ccccc1 | -25% | -24% | 1% | 13µM* | 14 | 8.2µM*
CN(C(=O)C1CCCN(c2ncnc3c2nc2n3CCCCC2)C1)c1ccccc1F (centres undefined) | u | -31% | 7% | 23µM* | x | 12µM*
COC(=O)c1cc2c([nH]c1=O)CCCC2=O | -1% | -26% | x | -29% | 20 | -5%
CC1CCCN(S(=O)(=O)c2ccc(NC(=O)CNC3CCCC3)cc2)C1 (centres undefined) | -11% | -26% | x | u | u | u
O=C(CN1C(=O)CSc2ccc(S(=O)(=O)N3CCCCC3)cc21)NCc1ccc(F)cc1Cl | u | -20% | 8% | 23µM* | x | u
Cc1ccc2c(c1)N(CCC(=O)NCc1ccccc1Cl)C(=O)CO2 | u | -11% | 0% | 4% | x | -24%
O=C(CCCc1ccccc1)NCc1ccccc1Cl | 1% | -1% | x | -17% | -6 | -16%
